Laboratory results taken from the supplement of paper PMC12024529.

Test system: HEK293 WT BDD-FVIII-Gluc
Assay: secreted FVIII-Gluc luciferase Z-score vs DMSO control; higher = more FVIII-Gluc secretion
Details: 5 µM
Experimental: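 Natural plant-compound library (480 compounds, ST catalogue IDs) screened on HEK293 cells stably expressing WT BDD-FVIII-Gaussia luciferase fusion at 5 µM. Secreted Gluc activity in the medium is given as a Z-score relative to DMSO controls.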

Compound | secreted FVIII-Gluc luciferase Z-score
CC(C)(S)[C@H](N)C(=O)O | 0.41
C1CCN2CC3CC(CN4CCCC[C@H]34)C2C1 (stereo not given in full) | 1.22
Cc1cc2nc3c(=O)[nH]c(=O)nc-3n(CC(O)C(O)C(O)CO)c2cc1C (stereo not given) | 0.252
Cc1ncc(CO)c(C=O)c1O | 1.01
O=c1c(O)c(-c2ccccc2)oc2cc(O)cc(O)c12 | 0.586
COC(=O)C[C@](O)(CCCC(C)(C)O)C(=O)O[C@@H]1C(OC)=C[C@]23CCCN2CCc2cc4c(cc2[C@H]13)OCO4 | -4.72
Nc1ncnc2c1ncn2[C@H]1C[C@H](O)[C@@H](CO)O1 | 1.23
COC1OC2COC(c3ccccc3)OC2C(O)C1O (stereo not given) | -1.04
CC[C@@H]1OC(=O)[C@@H](C)[C@H](O[C@H]2C[C@@](C)(OC)[C@@H](O)[C@H](C)O2)C(C)[C@H](O[C@H]2O[C@@H](C)C[C@@H](N(C)C)[C@@H]2O)[C@@](C)(O)C[C@H](C)C(=O)[C@@H](C)[C@H](O)[C@@]1(C)O (stereo not given in full) | -1.17
CC(=O)Oc1cc(OC(C)=O)c2c(=O)cc(-c3ccc(OC(C)=O)c(OC(C)=O)c3)oc2c1 | 0.33
COc1ccc(C2CC(=O)c3c(O)cc(OC4OC(COC5OC(C)C(O)C(O)C5O)C(O)C(O)C4O)cc3O2)cc1O (stereo not given) | 0.438
COc1ccc2c(=O)cc(-c3ccc(O)cc3)oc2c1 | 0.228
COc1ccc2c(c1OC)C(=O)O[C@H]2[C@H]1c2c(cc3c(c2OC)OCO3)CCN1C | 0.932
CC1CCC2[C@](C)(CO)C(O)CC[C@]2(C)C12CCC(CO)(CCO)O2 (stereo not given in full) | 0.9
CC(=O)N1C=C(C2CCCCN2)CCC1 (stereo not given) | 0.76
Nc1ncnc2c1ncn2[C@@H]1O[C@H](COP(=O)(O)OP(=O)(O)O)[C@@H](O)[C@H]1O | 0.0418
O=c1cc(-c2ccccc2)oc2cc(O)cc(O)c12 | 0.596
COc1ccc2[nH]cc(CCNC(C)=O)c2c1 | 0.108
CC(Cc1ccc(O)c(O)c1)C(C)Cc1ccc(O)c(O)c1 (stereo not given) | 0.14
Nc1ccn(C2OC(COP(=O)(O)O)C(O)C2O)c(=O)n1 (stereo not given) | 0.194

Compound | secreted FVIII-Gluc luciferase Z-score
N=c1ccn2c(n1)OC1C2OC(CO)[C@H]1O (stereo not given in full) | -1.3
COc1cc2c(C=O)c3c4c(cc(OC)c(OC)c4c2cc1OC)CCN3C | 0.315
Nc1ncnc2c1ncn2[C@@H]1O[C@H](CO)[C@@H](O)[C@H]1O | 0.566
CC1CC2(C)Oc3ccccc3C3OCC1(COC(=O)Nc1ccccc1)C(C)C32 (stereo not given) | -0.945
CCn1nc(C(=O)O)c(=O)c2cc3c(cc21)OCO3 | -1.17
O=c1cc(-c2ccccc2O)oc2c1ccc1ccccc12 | 0.301
NC(CC(=O)O)C(=O)O (stereo not given) | 0.487
O[C@@H]1COC2C1OC[C@@H]2O (stereo not given in full) | 0.547
O=c1c2ccccc2oc2cc(O)c(C3COCC(CO)C(O)C(O)C3O)c(O)c12 (stereo not given) | 0.341
O=C(O)c1cc(O)c2c(c1)C(=O)c1cccc(O)c1C2=O | 0.381
COc1cc(-c2cc(=O)c3ccccc3o2)ccc1O | 1.57
O=c1c(O)c(-c2ccc(O)c(O)c2)oc2ccccc12 | -0.791
OC[C@@H]1OC(O)[C@@H](O)[C@H](O)[C@H]1O[C@H]1O[C@H](CO)[C@@H](O)[C@H](O)[C@H]1O (stereo not given in full) | 0.204
O=C(O)C1OC(O)C(O)C(O)C1O (stereo not given) | 0.395
C[C@H](CCC(=O)O)[C@H]1CC[C@H]2[C@@H]3C(=O)C[C@@H]4CC(=O)CC[C@]4(C)[C@H]3CC(=O)[C@]12C | 0.818
O=C(CCc1ccc(O)cc1)c1c(O)cc(O)cc1O | -0.769
NC(=O)C1CCCN1C(=O)C(Cc1cnc[nH]1)NC(=O)C1CCC(=O)N1 (stereo not given) | 0.443
COc1ccc2c(c1OC)C(Cc1ccccc1)N1CCc3cc4c(cc3C1C2)OCO4 (stereo not given) | 0.496
CN(C)[C@@H]1C(=O)C(C(=O)NCN2CCCC2)=C(O)[C@@]2(O)C(=O)C3=C(O)c4c(O)cccc4[C@@](C)(O)[C@H]3C[C@@H]12 | 0.407
COc1ccccc1-c1cc(=O)c2cc(O)ccc2o1 | 0.281
